Screening results (PubChem BioAssay)
Most compounds without a hit are left out; they make up all but 4% or so of the library.
CF NFkB inh = cystic fibrosis NF-kB activation inhibition; hit rate 0.86% among 360,000; inhibition, % at 5 µM; AID 588850; KKLEB NF-kB-GFP reporter, PAF-induced, GFP fluorescence overnight;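 active = at least 50% inhibition at 5 µM, scaled per plate between neutral and stimulator controls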;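 note: PAF is a Pseudomonas aeruginosa culture filtrate used as stimulus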
KKLEB cytotox = counter-screen for CF NF-kB inhibitors: cytotoxicity; KKLEB CF airway cells viability, ATPlite luminescence, overnight; active compounds read low; cells stimulated with P. aeruginosa culture filtrate; activity change (cytotoxicity), % at 5 µM; hit rate 0.36% among 360,000; AID 602141;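 active = corrected activity change at or below -50% at 5 µM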
HIF-2a block = HIF-2a inhibition. 786-0 RCC cells HIF-2a reporter, luciferase luminescence, overnight. inhibition, % at 18.8 µM. hit rate 0.72% among 360,000. AID 624352;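 active = inhibition of the luminescence signal of 40% or more relative to plate controls, in a single-dose primary screen at 18.75 µM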
Peg3 promoter = Peg3 promoter activity inhibition; HeLa PEG-Prom luciferase reporter, luminescence, overnight; inhibition, % at 20 µM; hit rate 1.7% among 360,000; AID 588405;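 active = inhibition of at least 50% at 20 µM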
TWEAK Fn14 block = blocks TWEAK-Fn14 interaction in a reporter cell assay. TWEAK-stimulated Fn14 reporter cells, luciferase luminescence, 8 h. AID 1159606. hit rate 2% among 360,000. inhibition, % at 10 µM; in the data active = inhibition above about 50%
TROY NFkB inh = blocks TROY-dependent signaling in reporter cells. Q293 LMP1-TROYcd NF-kB luciferase reporter, 4 h. inhibition, % at 10 µM. hit rate 0.98% among 360,000;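 active = compounds whose plate-normalised and pattern-corrected inhibition of the luciferase reporter signal at the single screening dose is 50% or more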
Hits are given with their value; . = inactive; / = no result given.

SMILES	CF NFkB inh	KKLEB cytotox	HIF-2a block	Peg3 promoter	TWEAK Fn14 block	TROY NFkB inh
COc1ccc(N(C(=O)c2ccco2)C(C(=O)NC2CCCCC2)c2cccs2)cc1OC (centres undefined)	.	.	.	.	77.3	/
CC1CCN(CCC(=O)NN)CC1	.	.	.	.	.	.
CCN(CCNCC(O)COCc1ccc(Cl)cc1)c1cccc(C)c1 (centres undefined)	.	.	.	103.2	.	.
COc1ccc(CC(N)c2csc(NC(=O)Nc3cccc(C(F)(F)F)c3)n2)cc1 (centres undefined)	.	.	.	96.6	.	.
Cc1nc(-c2ccc(S(=O)(=O)Nc3ccc(Br)cc3F)cc2)co1	.	.	.	.	.	.
COCCCN1C(=O)C(CC(=O)NCCN2CCOCC2)CC(C(=O)N2CCOCC2)=C1C (centres undefined)	/	/	.	/	.	.
CC(C)C(N)c1csc(NC(=O)Nc2ccc(OC(F)(F)F)cc2)n1 (centres undefined)	.	.	.	97.1	.	.
Cn1cc(CNCc2ccc(OC(F)(F)F)cc2)c(-c2ccc3c(c2)OCCO3)n1	.	.	.	.	.	.
COc1ccc(C(=O)Nc2cccc(/C=C/c3nc4ccccc4c(=O)[nH]3)c2)cc1	.	.	.	.	57	.
O=C(COc1ccc(F)cc1)Nc1nc(-c2cccnc2)cs1	.	.	.	.	.	.
Cc1c(/C=N/Nc2nc3ccccc3[nH]2)c2ccccc2n1C	.	.	.	.	94.0	55.0
COc1ccc(NC(=O)c2cccc3c2C(=O)c2ccc(-c4ccc(F)cc4OCc4ccccc4)cc2S3(=O)=O)cc1	.	-57	.	.	.	.
CC(C)CC(N)c1csc(NC(=O)Nc2ccccc2Cc2ccccc2)n1 (centres undefined)	.	.	.	85.6	.	.
CCOc1ccc(C(=O)OCC(=O)N2CCCC2)cc1OCC	.	.	.	.	.	.
COc1ccccc1NC(=O)CSc1nccc(-c2ccco2)n1	.	.	.	.	.	.
CN(C)S(=O)(=O)c1ccc(C(=O)OCC(=O)N2CC3(C)CC2CC(C)(C)C3)cc1 (centres undefined)	.	.	.	.	.	.
O=C(CSc1nncs1)Nc1ccc(N2CCCCC2)cc1	.	.	.	.	.	.
COc1ccccc1NC(=O)Nc1ccc(Cl)c(S(=O)(=O)Nc2ccccc2OC)c1	.	.	.	.	.	.
CC(C)(C)OC(=O)NCCc1nnc(S(=O)(=O)Cc2ccc(Cl)cc2Cl)o1	60	.	.	.	.	.
c1ccc(COc2ccc(-c3cc4nc(NCCOc5ccccc5)ccn4n3)cc2)cc1	.	.	.	.	.	.
CCC(C)NC(=O)c1c(N)n(/N=C/c2ccccn2)c2nc3ccccc3nc12 (centres undefined)	.	.	.	.	64	.
Cc1cc(Oc2ccc(N)cn2)cc(C)c1Cl	.	.	.	.	.	.
Cc1ccc2nc(-c3ccc(NC(=O)COCC(=O)O)cc3)sc2c1	.	.	.	.	.	.
CC(C)(C)c1ccc(O)c(N=Cc2cc(Br)ccc2O)c1	.	.	51.9	.	87.6	85.2
CCOC(=O)CSc1n[nH]c(NC(=O)c2ccc(F)cc2)n1	.	.	.	.	50.5	.
SMILES	CF NFkB inh	KKLEB cytotox	HIF-2a block	Peg3 promoter	TWEAK Fn14 block	TROY NFkB inh
Cc1cc(-c2ccc(C(C)C)c(S(=O)(=O)Nc3cc(C)on3)c2)on1	.	.	.	.	.	.
Cc1cc(C(=O)CN2CCC(C)CC2)c(C)n1-c1ccccc1F	.	.	.	.	81.8	79.6
COc1ccc(-c2coc3c(C(=O)NCc4cccs4)cccc23)c(C)c1	.	.	.	.	.	.
CCOc1ncccc1C(=O)N(CC)CC(=O)NCc1ccc(Cl)cc1	.	.	.	.	.	.
O=C(Cc1cccs1)N1CCN=C1SCc1cccc(F)c1	.	.	.	.	81.4	.
O=C(Nc1ccc(NC(=O)c2ccccc2)c2ccccc12)c1ccccc1	.	.	.	.	.	.
COCCn1c(N)c(S(=O)(=O)c2cccs2)c2nc3ccccc3nc21	.	.	.	.	.	.
